The values below come from PubChem BioAssay (NCATS).

Experiment [1] can be described thus: Primary qHTS for inhibitors of SARS-S pseudo-typed particle cell entry (AID 1479145). Further: nearly all actives have a fitted effect of over 45% in size. On activity change, negative = inhibition: on the % scale 0 is the no-effect control and ±100 the full control effect. To be noted: outcome: dose series up to 57.1 µM unless noted. Background: Quantitative high-throughput screening tests each substance at several concentrations.
The nature of experiment [2]: Primary qHTS for Huh7 cytotoxicity: counterscreen for inhibitors of MERS-S pseudotyped particle cell entry (AID 1479147). Further: potency means the concentration at half of the fitted maximal effect. On activity change, negative = cytotoxicity: on the % scale 0 is the no-effect control and ±100 the full control effect. To be noted: outcome: dose series up to 57.1 µM unless noted.
Experiment [3] in a line: Primary qHTS for inhibitors of MERS-S pseudo-typed particle cell entry (AID 1479149). Further: nearly all actives have a fitted effect of over 60% in size. To be noted: outcome: dose series up to 57.1 µM unless noted.
The nature of experiment [4]: Primary qHTS for Vero E6 cytotoxicity: counterscreen for inhibitors of SARS-S pseudo-typed particle cell entry (AID 1479150). Further: potency means the concentration at half of the fitted maximal effect. On activity change, negative = cytotoxicity: on the % scale 0 is the no-effect control and ±100 the full control effect. To be noted: outcome: dose series up to 57.1 µM unless noted.
Experiment [5] in a line: Cytotoxicity counterscreen for inhibitors of SARS-CoV-2 cell entry (AID 1645845). Further: nearly all actives have a fitted effect of over 50% in size. Further: potency means the concentration at half of the fitted maximal effect. On activity change, negative = cytotoxicity: on the % scale 0 is the no-effect control and ±100 the full control effect. The following applies: outcome: dose series up to 57.1 µM unless noted. In a few lines:
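48 h compound treatment (after 1 h preincubation), HEK293-ACE2 cells, 37 C/5% CO2; ATP luminescence endpoint; normalized to cell wells and media blanks.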

Experiment [6] in a line: Primary qHTS to identify inhibitors of SARS-CoV-2 cell entry (AID 1645846). Further: nearly all actives have a fitted effect of over 45% in size. To be noted: SARS-CoV-2 pseudovirus cell entry assay, luminescence; activity change, negative = inhibition: at 57.1 µM (top of the series) unless noted. In a few lines:
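Using luciferase-reporting pseudoviruses carrying Wuhan-Hu-1 spike, the screen tracks entry into stably ACE2-expressing cells over 48 hr. Activity is expressed relative to spike particles versus particles lacking any fusion protein.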

Structures are written as SMILES. Results filed as inconclusive are left out. Activity calls are given as the source filed them. The call rests on the fitted dose curve.

Regarding `CC(O)C(CO)NC(=O)C1CSSCC(NC(=O)C(N)Cc2ccccc2)C(=O)NC(Cc2ccccc2)C(=O)NC(Cc2c[nH]c3ccccc23)C(=O)NC(CCCCN)C(=O)NC(C(C)O)C(=O)N1` (stereo unspecified), the Potency entry in experiment [1], in experiment [2], in experiment [3], in experiment [4] and in experiment [5] was “inactive” in each case.

Turning to `CNC(=O)c1c(I)c(C(=O)NCC(=O)Nc2c(I)c(C(=O)O)c(I)c(C(=O)NCCO)c2I)c(I)c(N(C)C(C)=O)c1I`, the Potency entry in experiment [1], in experiment [2], in experiment [3], in experiment [4] and in experiment [5] was “inactive” throughout.

On to `CC(C)OC(=O)CCC/C=C\C[C@@H]1[C@@H](CC[C@@H](O)CCc2ccccc2)[C@H](O)C[C@@H]1O`, for which the activity change, negative = inhibition in experiment [1] was -26.3% [at 11.4 µM] (inactive). Moreover, the activity change, negative = cytotoxicity in experiment [2] was -6.62% [at 11.4 µM] (inactive); in experiment [4], 3.55% [at 11.4 µM] (inactive); in experiment [5], -2.53% [at 11.3 µM] (inactive). Besides, the outcome in experiment [3] is “inactive [at 11.4 µM]”.

For the compound `CCC(C)C(NC(=O)C(Cc1ccc(O)cc1)NC(=O)C(NC(=O)C(CCCN=C(N)N)NC(=O)C(N)CC(=O)O)C(C)C)C(=O)NC(Cc1cnc[nH]1)C(=O)N1CCCC1C(=O)NC(Cc1ccccc1)C(=O)O` (stereo unspecified), the Potency result in experiment [1], in experiment [2], in experiment [3], in experiment [4] and in experiment [5] was “inactive” in each case.

For `COC(=O)N[C@H](C(=O)N1CCC[C@H]1c1ncc(-c2ccc3c(c2)O[C@@H](c2ccccc2)n2c-3cc3cc(-c4cnc([C@@H]5CCCN5C(=O)[C@@H](NC(=O)OC)C(C)C)[nH]4)ccc32)[nH]1)C(C)C`, the Potency result in experiment [1], in experiment [2], in experiment [3], in experiment [4] and in experiment [5] was “inactive” in each case.

For the compound `C=C1CCN([C@H](C)[C@](O)(Cn2cncn2)c2ccc(F)cc2F)CC1`, the Potency entry in experiment [1], in experiment [2], in experiment [3], in experiment [4] and in experiment [5] was “inactive” in each case.

For `COc1ccc2c(O[C@H]3CC4C(=O)N(C)CCCC/C=C\[C@@H]5C[C@@]5(C(=O)NS(=O)(=O)C5CC5)NC(=O)[C@@H]4C3)cc(-c3nc(C(C)C)cs3)nc2c1C` (stereo partly specified), the Potency entry in experiment [1], in experiment [2], in experiment [3], in experiment [4] and in experiment [5] was “inactive” each time.

Regarding `CC1=CC(O)CC(C)(C)C1/C=C/C(C)=C/C=C/C(C)=C/C=C/C=C(C)/C=C/C=C(C)/C=C/C1=C(C)CC(O)CC1(C)C` (stereo unspecified), the Potency result in experiment [1], in experiment [2], in experiment [3], in experiment [4] and in experiment [5] was “inactive” in each case.

Regarding `OC[C@H]1O[C@@H](OC[C@H]2O[C@@H](O[C@@H]3[C@@H](O)[C@H](O)O[C@H](CO)[C@H]3O)[C@H](O)[C@@H](O[C@@H]3O[C@H](CO)[C@@H](O)[C@H](O)[C@H]3O)[C@@H]2O)[C@H](O)[C@@H](O)[C@@H]1O`, the Potency entry in experiment [1], in experiment [2], in experiment [3], in experiment [4] and in experiment [5] was “inactive” in each case.

`CC(C)CCC[C@@H](C)[C@H]1CC[C@H]2[C@@H]3CC[C@H]4C[C@@H](O)CC[C@]4(C)[C@@H]3CC[C@]12C`: the Potency result in experiment [1], in experiment [2], in experiment [3], in experiment [4] and in experiment [5] was “inactive” in each case.

As to `OCCOCCOCCO`, the Potency entry in experiment [1], in experiment [2], in experiment [3], in experiment [4] and in experiment [5] was “inactive” each time.

`CC(C)(C)c1ccc2c(S(=O)(=O)O)c(C(C)(C)C)ccc2c1`: the Potency result in experiment [1], in experiment [2], in experiment [3], in experiment [4] and in experiment [5] was “inactive” throughout.

Take `CCCCCCCCN=C(N)NC(N)=NCc1ccc(Cl)c(Cl)c1`: the Potency entry in experiment [1], in experiment [2], in experiment [3], in experiment [4] and in experiment [5] was “inactive” each time.

Turning to `N#Cc1cc(-c2n[nH]c(-c3ccncc3)n2)ccn1`, the Potency entry in experiment [1], in experiment [2], in experiment [3], in experiment [4] and in experiment [5] was “inactive” in each case.

Consider `CCCCC(CC)CCC(CC(C)C)OS(=O)(=O)O` (stereo unspecified), for which the Potency result in experiment [1], in experiment [2], in experiment [3], in experiment [4] and in experiment [5] was “inactive” throughout.

Consider `CC(C)OC(=O)Nc1ccc2nc(-c3cscn3)[nH]c2c1`, for which the Potency entry in experiment [1] and in experiment [3] was “inactive” each time. Moreover, the values for the Potency in experiment [2], in experiment [4] and in experiment [5] were 10 µM (active), 8.91 µM (active) and 7.08 µM (active), respectively.

Take `CN(CC(O)CO)C(=O)c1c(I)c(NC(=O)C(CO)CO)c(I)c(C(=O)N(C)CC(O)CO)c1I` (stereo unspecified): the Potency entry in experiment [1], in experiment [2], in experiment [3], in experiment [4] and in experiment [5] was “inactive” each time.

On to `Cn1nnnc1SCC1=C(C(=O)O)N2C(=O)[C@H](NC(=O)C(O)c3ccccc3)C2SC1` (stereo partly specified), for which the Potency result in experiment [1], in experiment [2], in experiment [3], in experiment [4] and in experiment [5] was “inactive” each time.

Consider `CC12C=CC(=O)NC1CCC1C2CCC2(C)C(C(=O)Nc3cc(C(F)(F)F)ccc3C(F)(F)F)CCC12` (stereo unspecified), for which the Potency entry in experiment [1], in experiment [2], in experiment [3], in experiment [4] and in experiment [5] was “inactive” throughout. In addition, the activity change, negative = inhibition in experiment [6] was -8.68%.

As to `CO[C@H]1/C=C\O[C@@]2(C)Oc3c(C)c(O)c4c(O)c(c5c(nc6cc(C)ccn65)c4c3C2=O)NC(=O)/C(C)=C\C=C/[C@H](C)[C@H](O)[C@@H](C)[C@@H](O)[C@@H](C)[C@H](OC(C)=O)[C@@H]1C`, the Potency entry in experiment [1], in experiment [2], in experiment [3], in experiment [4] and in experiment [5] was “inactive” each time. Also, the activity change, negative = inhibition in experiment [6] was -25.8%.

With `CO[C@H]1O[C@@H]2O[C@@]3(C)CC[C@H]4[C@H](C)CC[C@@H]([C@@H]1C)[C@@]24OO3`, the Potency entry in experiment [1], in experiment [2], in experiment [3], in experiment [4] and in experiment [5] was “inactive” each time. Also, the activity change, negative = inhibition in experiment [6] was -7.86%.

`O=C(O)C1=C(CSc2nnnn2CS(=O)(=O)O)CS[C@@H]2[C@@H](NC(=O)[C@H](O)c3ccccc3)C(=O)N12`: the Potency entry in experiment [1], in experiment [2], in experiment [3], in experiment [4] and in experiment [5] was “inactive” each time. Also, in experiment [6], the activity change, negative = inhibition was -22.2%.

For `CCCCCCCCCCCCCCCCCCCCCCCCCCCCO`, the activity change, negative = inhibition in experiment [1] is -10.7% [at 0.573 µM] (inactive). Also, the outcome in experiment [2] was “inactive [at 0.573 µM]”; in experiment [3], “inactive [at 0.573 µM]”; in experiment [5], “inactive [at 0.702 µM]”; in experiment [6] it was “inactive [at 0.702 µM]”. Besides, the activity change, negative = cytotoxicity in experiment [4] is 3.84% [at 0.573 µM] (inactive).

Regarding `CCCC1C(=O)N2C(N(C)C)=Nc3ccc(C)cc3N2C1=O` (stereo unspecified), the Potency result in experiment [1], in experiment [2], in experiment [3], in experiment [4] and in experiment [5] was “inactive” in each case. In addition, the activity change, negative = inhibition in experiment [6] came to 2.29% [at 114 µM].
